Experimental data taken from PubChem BioAssay (EPA / NIEHS).
Inconclusive results are not listed. The source holds several records for some structures; these can differ, active in one and inactive in another. The source made the active and inactive calls. Rule for the calls: active = hit-call score of the fitted dose curve at least 0.9, where 1 is the maximum; inconclusive = response in the unintended direction; inactive = score below 0.9.

Experiments:
[1] = molecular target: Glucocorticoid receptor (Homo sapiens) (UniProt P04150); experiment: NVS_NR_hGR: NovaScreen (NVS) Nuclear Receptor Binding Assay for human Glucocorticoid Receptor (GR) (AID 2283363);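 for AC50: activity is loss of specific radioligand binding signal relative to DMSO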
Summary of the method: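 Filter scintillation readout of tritiated/iodinated radioligand displaced by test chemical; cell-free extracted protein; 16 h. DMSO = negative control/baseline. Duplicate single-point 25 uM screen, then concentration-response on actives.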

[2] = molecular target: rat Androgen Receptor (AR), Ar (gene 24208) (UniProt P15207); experiment: NVS_NR_rAR: NovaScreen (NVS) Nuclear Receptor Binding Assay for rat Androgen Receptor (AR) (AID 2283366)
Summary of the method: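 Actives from a duplicate single-concentration (25 uM) primary run went on to concentration series. Displacement of radioligand was counted by filtration and scintillation, 18 h post-dose, using prostate extracts from testosterone-pretreated rats, with DMSO as baseline.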

[3] = tested on: guinea pig Dopamine Transporter (DAT), gene 100714898; experiment: NVS_TR_gDAT: NovaScreen (NVS) Transporter Assay for guinea pig Dopamine Transporter (DAT) (AID 2283369);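 note: active compounds lower bound radioligand signal relative to DMSO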
Summary of the method: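 Scintillation counts of filter-retained radioligand report binding to guinea pig striatal membranes after 2 h. Activity scored as signal loss relative to DMSO, first at 25 uM in duplicate, then in concentration series to 50 uM.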

[4] = molecular target: Peroxisome proliferator-activated receptor gamma (Homo sapiens) (UniProt P37231); experiment: NVS_NR_hPPARg: NovaScreen (NVS) Nuclear Receptor Binding Assay for human Peroxisome Proliferator-activated Receptor gamma (PPARg) (AID 2283370)
Summary of the method: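 Chemicals were tested first in duplicate at 25 uM, then in concentration series if active. Binding to cell-free PPARg protein was measured by fluorescence polarization after 2 h, with loss of signal scored against DMSO.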

[5] = molecular target: human Dopamine Transporter (DAT), SLC6A3 (gene 6531) (UniProt Q01959); experiment: NVS_TR_hDAT: NovaScreen (NVS) Transporter Assay for human Dopamine Transporter (DAT) (AID 2283374);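 note: activity means loss of bound radioligand signal relative to DMSO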
Summary of the method: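 hDAT membranes + tritiated/iodinated radioligand, competitive displacement; 1 h; filter scintillation readout. Single conc 25 uM (duplicate), then conc-response for actives. DMSO = negative control.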

[6] = molecular target: guinea pig Sigma Receptor, Non-selective Binding, SIGMAR1 (gene 100135589) (UniProt Q60492); experiment: NVS_OR_gSIGMA_NonSelective: NovaScreen (NVS) Nuclear Receptor Binding Assay for guinea pig Sigma Receptor, Non-selective Binding (AID 2283367)
Summary of the method: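 Membranes from guinea pig brain incubated with radioligand and test chemical for 1 h, then filtered and scintillation-counted. Duplicate primary testing at 25 uM, with concentration-series follow-up for actives.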

[7] = molecular target: human Adenosine Transporter (Adot), SLC29A1 (gene 2030) (UniProt Q99808); experiment: NVS_TR_hAdoT: NovaScreen (NVS) Transporter Assay for human Adenosine Transporter (Adot) (AID 2283368)
Summary of the method: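 Binding displacement on U937 extracted protein, read 1 h post-dose by filtration and scintillation counting. Primary duplicate test at 25 uM, then singleton concentration series with 50 uM top; DMSO baseline.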

[8] = molecular target: human Serotonin Transporter (SERT), SLC6A4 (gene 6532) (UniProt P31645); experiment: NVS_TR_hSERT: NovaScreen (NVS) Transporter Assay for human Serotonin Transporter (SERT) (AID 2283372)
Summary of the method: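 Human platelet membrane preparation; displacement of radioligand from serotonin transporter measured after 1 h by filtration and scintillation counting. Single 25 uM duplicate screen, then concentration series for actives, with DMSO as negative baseline.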

[9] = molecular target: Nuclear receptor subfamily 1 group I member 2 (Homo sapiens) (UniProt O75469); experiment: NVS_NR_hPXR: NovaScreen (NVS) Nuclear Receptor Binding Assay for human Pregnane X Receptor (PXR) (AID 2283365);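 note: a drop in FRET signal versus DMSO baseline means the compound binds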
Summary of the method: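 Human PXR protein, cell-free; compound added, incubated 2 h, TR-FRET read. Signal decrease vs DMSO = binding. Screened 25 uM duplicate, actives re-run as dilution series.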

[10] = tested on: rat Norepinephrine Transporter (NET), gene 83511; experiment: NVS_TR_rNET: NovaScreen (NVS) Transporter Assay for rat Norepinephrine Transporter (NET) (AID 2283373)
Summary of the method: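 Competitive radioligand displacement at the rat NET using forebrain membrane preparations, 1 h incubation, filter-based scintillation readout. Primary testing in duplicate at a single 25 uM concentration; confirmed actives retested across concentrations.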

Nuclear receptor subfamily 1 group I member 2 (Homo sapiens), sequence (O75469 whole entry, looked up): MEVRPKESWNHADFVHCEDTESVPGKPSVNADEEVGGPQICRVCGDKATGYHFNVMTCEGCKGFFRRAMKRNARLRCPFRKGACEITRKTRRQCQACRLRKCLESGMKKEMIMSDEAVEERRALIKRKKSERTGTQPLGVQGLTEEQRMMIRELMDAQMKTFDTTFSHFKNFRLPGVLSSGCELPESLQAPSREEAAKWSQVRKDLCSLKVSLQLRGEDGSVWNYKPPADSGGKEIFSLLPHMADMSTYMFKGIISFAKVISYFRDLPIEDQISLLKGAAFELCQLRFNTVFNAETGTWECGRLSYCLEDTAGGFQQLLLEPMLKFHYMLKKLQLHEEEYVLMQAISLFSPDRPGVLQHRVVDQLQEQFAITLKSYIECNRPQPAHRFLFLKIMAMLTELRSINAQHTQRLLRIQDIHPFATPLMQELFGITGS
rat Androgen Receptor (AR), Ar (gene 24208), sequence (P15207 whole entry, looked up): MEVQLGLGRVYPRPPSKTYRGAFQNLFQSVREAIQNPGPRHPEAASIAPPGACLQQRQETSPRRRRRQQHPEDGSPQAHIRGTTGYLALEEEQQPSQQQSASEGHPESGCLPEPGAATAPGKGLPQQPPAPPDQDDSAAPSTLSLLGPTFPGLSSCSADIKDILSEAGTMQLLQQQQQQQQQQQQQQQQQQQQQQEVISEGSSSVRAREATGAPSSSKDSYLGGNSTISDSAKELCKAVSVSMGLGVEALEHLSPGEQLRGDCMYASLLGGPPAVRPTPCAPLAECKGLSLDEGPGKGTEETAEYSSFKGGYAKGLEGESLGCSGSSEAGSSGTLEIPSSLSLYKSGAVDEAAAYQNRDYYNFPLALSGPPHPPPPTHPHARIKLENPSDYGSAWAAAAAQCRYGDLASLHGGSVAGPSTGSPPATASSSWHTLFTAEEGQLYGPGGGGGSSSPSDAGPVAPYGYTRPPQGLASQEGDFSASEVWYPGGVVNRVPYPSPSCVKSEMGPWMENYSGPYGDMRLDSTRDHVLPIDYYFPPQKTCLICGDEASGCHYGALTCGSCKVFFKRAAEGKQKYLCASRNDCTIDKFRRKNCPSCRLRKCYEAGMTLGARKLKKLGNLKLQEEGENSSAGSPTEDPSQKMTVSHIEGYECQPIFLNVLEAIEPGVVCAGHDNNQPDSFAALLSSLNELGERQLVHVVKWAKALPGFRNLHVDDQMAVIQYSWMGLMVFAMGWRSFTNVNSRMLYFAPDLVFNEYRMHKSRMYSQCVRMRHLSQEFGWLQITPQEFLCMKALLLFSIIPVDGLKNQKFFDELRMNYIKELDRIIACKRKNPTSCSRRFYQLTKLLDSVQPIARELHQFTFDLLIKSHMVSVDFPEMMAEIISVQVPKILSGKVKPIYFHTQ
Glucocorticoid receptor (Homo sapiens), sequence (P04150 whole entry, looked up): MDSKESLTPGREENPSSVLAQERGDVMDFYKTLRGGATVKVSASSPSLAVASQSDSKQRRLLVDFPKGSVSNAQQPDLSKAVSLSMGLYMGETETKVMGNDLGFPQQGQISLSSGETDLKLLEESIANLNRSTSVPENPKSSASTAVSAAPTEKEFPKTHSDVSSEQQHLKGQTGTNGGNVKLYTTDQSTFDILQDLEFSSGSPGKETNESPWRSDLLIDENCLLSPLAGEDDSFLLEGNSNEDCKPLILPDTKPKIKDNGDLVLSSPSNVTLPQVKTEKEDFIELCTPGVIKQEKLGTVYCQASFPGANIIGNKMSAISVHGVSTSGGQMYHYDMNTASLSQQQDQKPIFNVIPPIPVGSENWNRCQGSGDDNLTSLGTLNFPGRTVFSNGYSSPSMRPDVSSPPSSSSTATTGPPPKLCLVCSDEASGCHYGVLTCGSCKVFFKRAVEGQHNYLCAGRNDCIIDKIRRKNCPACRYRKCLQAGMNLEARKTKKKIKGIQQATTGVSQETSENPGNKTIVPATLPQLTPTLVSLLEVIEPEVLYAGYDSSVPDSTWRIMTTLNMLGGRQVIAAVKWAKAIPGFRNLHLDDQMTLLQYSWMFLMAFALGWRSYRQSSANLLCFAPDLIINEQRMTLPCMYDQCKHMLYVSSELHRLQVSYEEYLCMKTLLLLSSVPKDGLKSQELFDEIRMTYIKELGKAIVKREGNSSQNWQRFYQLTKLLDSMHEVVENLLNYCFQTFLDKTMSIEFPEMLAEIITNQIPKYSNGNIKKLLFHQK
Peroxisome proliferator-activated receptor gamma (Homo sapiens), sequence (P37231 whole entry, looked up): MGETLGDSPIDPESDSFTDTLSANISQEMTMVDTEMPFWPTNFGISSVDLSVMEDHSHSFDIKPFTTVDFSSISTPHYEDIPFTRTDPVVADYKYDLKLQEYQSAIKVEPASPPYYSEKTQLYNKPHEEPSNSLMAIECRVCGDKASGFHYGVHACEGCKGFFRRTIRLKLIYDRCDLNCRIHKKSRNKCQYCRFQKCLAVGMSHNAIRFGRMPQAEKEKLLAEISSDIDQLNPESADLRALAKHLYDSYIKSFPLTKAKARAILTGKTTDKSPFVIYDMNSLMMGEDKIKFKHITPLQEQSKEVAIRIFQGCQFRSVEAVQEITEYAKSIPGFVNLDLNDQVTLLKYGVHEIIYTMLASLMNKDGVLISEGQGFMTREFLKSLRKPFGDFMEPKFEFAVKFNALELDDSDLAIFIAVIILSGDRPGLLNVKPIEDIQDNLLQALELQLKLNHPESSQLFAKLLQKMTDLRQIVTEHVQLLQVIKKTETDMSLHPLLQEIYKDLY
human Dopamine Transporter (DAT), SLC6A3 (gene 6531), sequence (Q01959 whole entry, looked up): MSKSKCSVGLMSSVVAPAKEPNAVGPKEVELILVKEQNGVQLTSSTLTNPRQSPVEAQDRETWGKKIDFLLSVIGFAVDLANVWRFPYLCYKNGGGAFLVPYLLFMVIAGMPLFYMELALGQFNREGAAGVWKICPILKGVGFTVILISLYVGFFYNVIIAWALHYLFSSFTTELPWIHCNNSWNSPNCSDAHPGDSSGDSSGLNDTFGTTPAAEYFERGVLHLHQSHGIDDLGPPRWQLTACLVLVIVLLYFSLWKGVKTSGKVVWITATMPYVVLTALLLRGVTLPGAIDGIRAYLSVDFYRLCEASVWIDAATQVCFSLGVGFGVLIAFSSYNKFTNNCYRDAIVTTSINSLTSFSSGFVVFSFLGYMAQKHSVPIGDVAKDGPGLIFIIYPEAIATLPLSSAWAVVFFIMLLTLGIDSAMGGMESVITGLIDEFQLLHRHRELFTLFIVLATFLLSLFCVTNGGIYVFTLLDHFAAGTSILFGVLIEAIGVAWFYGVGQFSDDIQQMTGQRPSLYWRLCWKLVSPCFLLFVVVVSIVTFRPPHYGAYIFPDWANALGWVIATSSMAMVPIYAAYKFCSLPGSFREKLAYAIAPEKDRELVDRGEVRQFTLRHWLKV
human Serotonin Transporter (SERT), SLC6A4 (gene 6532), sequence (P31645 whole entry, looked up): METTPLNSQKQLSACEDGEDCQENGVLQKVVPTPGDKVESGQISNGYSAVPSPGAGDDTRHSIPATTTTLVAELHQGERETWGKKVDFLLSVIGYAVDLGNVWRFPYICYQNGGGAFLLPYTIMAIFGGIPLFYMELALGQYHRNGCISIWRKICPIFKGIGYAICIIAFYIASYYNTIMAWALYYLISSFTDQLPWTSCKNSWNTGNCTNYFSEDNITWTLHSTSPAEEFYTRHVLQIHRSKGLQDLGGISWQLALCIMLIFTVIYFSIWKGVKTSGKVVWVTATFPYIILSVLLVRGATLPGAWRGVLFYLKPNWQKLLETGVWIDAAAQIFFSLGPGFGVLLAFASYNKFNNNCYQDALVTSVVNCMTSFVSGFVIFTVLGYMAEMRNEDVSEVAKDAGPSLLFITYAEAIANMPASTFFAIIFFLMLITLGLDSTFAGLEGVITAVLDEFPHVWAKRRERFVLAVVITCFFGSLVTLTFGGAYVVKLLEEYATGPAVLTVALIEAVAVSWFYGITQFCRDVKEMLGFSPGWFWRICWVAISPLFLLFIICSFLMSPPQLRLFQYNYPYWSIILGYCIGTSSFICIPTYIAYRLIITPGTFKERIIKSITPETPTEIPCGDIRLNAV
guinea pig Sigma Receptor, Non-selective Binding, SIGMAR1 (gene 100135589), sequence (Q60492 whole entry, looked up): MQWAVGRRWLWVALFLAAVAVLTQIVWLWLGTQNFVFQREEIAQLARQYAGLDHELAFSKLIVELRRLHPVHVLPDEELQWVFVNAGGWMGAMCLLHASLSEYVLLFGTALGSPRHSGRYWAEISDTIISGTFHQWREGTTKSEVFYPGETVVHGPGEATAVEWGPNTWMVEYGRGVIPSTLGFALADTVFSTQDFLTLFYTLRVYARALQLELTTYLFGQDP
human Adenosine Transporter (Adot), SLC29A1 (gene 2030), sequence (Q99808 whole entry, looked up): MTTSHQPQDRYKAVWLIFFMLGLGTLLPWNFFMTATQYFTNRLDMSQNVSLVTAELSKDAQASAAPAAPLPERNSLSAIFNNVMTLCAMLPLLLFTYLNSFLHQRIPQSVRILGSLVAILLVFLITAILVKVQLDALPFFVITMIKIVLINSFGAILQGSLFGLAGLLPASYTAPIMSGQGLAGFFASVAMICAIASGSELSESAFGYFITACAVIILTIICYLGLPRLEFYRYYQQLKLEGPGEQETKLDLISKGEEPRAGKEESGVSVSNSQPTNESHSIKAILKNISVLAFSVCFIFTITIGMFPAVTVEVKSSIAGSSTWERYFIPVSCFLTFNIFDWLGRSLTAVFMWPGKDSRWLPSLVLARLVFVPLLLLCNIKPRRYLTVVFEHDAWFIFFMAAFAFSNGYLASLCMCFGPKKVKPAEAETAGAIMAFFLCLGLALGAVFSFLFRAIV

With `CNC(=O)ON=C(C)SC` the outcome [1] was “inactive”.
With `CCCCOC(=O)c1ccccc1C(=O)O` the outcome [2] was “inactive”, the outcome [3] was “inactive” and the outcome [4] was “inactive”. The AC50 [5] was 8.41 µM (active).
In the case of `CC(COc1ccc(Oc2ccccc2)cc1)Oc1ccccn1` (configuration not stated), the outcome [2] is reported as “inactive”, the outcome [4] is reported as “inactive” and the outcome [5] is reported as “inactive”.
In the case of `CCOP(=S)(OCC)SCCSCC`, the outcome [1] is reported as “inactive” and the outcome [4] is reported as “inactive”.
With `CCCOCC(=Nc1ccc(Cl)cc1C(F)(F)F)n1ccnc1` the AC50 [1] was 7.9 µM (active), the AC50 [6] was 7.82 µM (active) and the AC50 [7] was 25 µM (active). The outcome [3] was “inactive”, the AC50 [4] was 17.6 µM (active) and the outcome [8] was “inactive”. For the same compound, the AC50 [5] was 10.2 µM (active).
For `CC(C1CC1)C(O)(Cn1cncn1)c1ccc(Cl)cc1` (configuration not stated), the outcome [9] was “inactive” and the AC50 [5] was 0.175 µM (active).
For `CN(C)[C@@H]1C(=O)C(C(N)=O)=C(O)[C@@]2(O)C(=O)C3=C(O)c4c(O)cccc4[C@@](C)(O)[C@H]3[C@H](O)[C@@H]12`, the AC50 [9] was 2.08 µM (active), the outcome [9] was “inactive” and the AC50 [4] was 20.2 µM (active). The outcome [4] was “inactive”.
`FC(F)C(F)(F)OCC(Cn1cncn1)c1ccc(Cl)cc1Cl` (configuration not stated) was tested, and the AC50 [1] was 8.87 µM (active), the AC50 [6] was 16.5 µM (active) and the AC50 [5] was 7.59 µM (active).
With `CCOP(=S)(OCC)Oc1ccc([N+](=O)[O-])cc1` the AC50 [1] was 6.96 µM (active), the outcome [4] was “inactive” and the AC50 [8] was 7.25 µM (active).
For `CC[C@H](C)[C@H]1O[C@]2(C=C[C@@H]1C)C[C@@H]1C[C@@H](C/C=C(\C)[C@@H](O[C@H]3C[C@H](OC)[C@@H](O[C@H]4C[C@H](OC)[C@@H](NC)[C@H](C)O4)[C@H](C)O3)[C@@H](C)/C=C/C=C3\CO[C@@H]4[C@H](O)C(C)=C[C@@H](C(=O)O1)[C@]34O)O2`, the AC50 [9] was 6.81 µM (active), the outcome [10] was “inactive” and the outcome [5] was “inactive”.
In the case of `CNC(=O)ON=C(SC)C(=O)N(C)C`, the outcome [2] is reported as “inactive”.
With `COc1ccc(C(=CC(=O)N2CCOCC2)c2ccc(Cl)cc2)cc1OC` the AC50 [1] was 13.4 µM (active), the AC50 [7] was 9.48 µM (active) and the outcome [8] was “inactive”.
For `CCOP(=S)(OCC)Oc1cc(C)nc(C(C)C)n1`, the outcome [1] was “inactive”.
For `CCCSP(=O)(OCC)SCCC`, the outcome [1] was “inactive”, the outcome [2] was “inactive” and the outcome [4] was “inactive”.
With `COP(=O)(NC(C)=O)SC` (configuration not stated) the AC50 [1] was 1.66 µM (active) and the outcome [4] was “inactive”.
